For 32 compounds, outcome results are on record in PubChem BioAssay (EPA / NIEHS).

Records with an inconclusive call do not appear. Activity calls are given as the source filed them. The calls were made as follows, unless noted: active = hit-call score of the fitted dose curve at least 0.9, where 1 is the maximum; inconclusive = response in the unintended direction; inactive = score below 0.9.

Experiment [1] concerns the target Cellular tumor antigen p53 (Homo sapiens) (UniProt P04637). Put plainly: TOX21_p53_BLA_p5_ratio: Tox21 HCT-116 p53 Agonism Beta-lactamase Assay, Ratio, Phase 5 (AID 2283599). Put shortly:
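HCT-116 p53-bla cells (4000/well) plated 5 h, dosed with compound (217-fold DMSO dilution) for 16 h at 37 C; CCF4-AM substrate 2 h at room temperature. Activity is the 460/530 nm emission ratio (405 nm excitation), fitted in gain-of-signal direction versus DMSO.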

Experiment [2] in a line: TOX21_p53_BLA_p5_viability: Viability Assessment in the Tox21 HCT-116 p53 Agonism Beta-lactamase Assay, Phase 5 (AID 2283600). Put shortly:
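Here cell health was gauged by ATP levels in wells holding 4000 cells, each treated 16 h with DMSO-delivered compounds at 217-fold dilution; reduced luminescence marked toxicity.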

Experiment [3] concerns the target Cellular tumor antigen p53 (Homo sapiens) (UniProt P04637). Nature of the experiment: TOX21_p53_BLA_p4_ratio: Tox21 HCT-116 p53 Agonism Beta-lactamase Assay, Ratio, Phase 4 (AID 2283601). Put shortly: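 HCT-116 p53 beta-lactamase reporter cells (4000/well) preincubated 5 h, then compound (217-fold dilution of DMSO stock) for 16 h at 37C. CCF4-AM substrate added 2 h at room temperature; 460/530 nm emission ratio fitted upward versus DMSO.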

Experiment [4] is described as follows: TOX21_p53_BLA_p4_viability: Viability Assessment in the Tox21 HCT-116 p53 Agonism Beta-lactamase Assay, Phase 4 (AID 2283597).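 Also: hits lower the luminescence signal meaning cytotoxicity.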 The method, boiled down:
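In this multiplexed secondary endpoint, HCT116 cells (4000 per well, compound at 5 h, 16 h treatment) received CellTiter-Glo after the beta-lactamase read. Luminescence after 30 min RT reflects ATP, and falling signal marks cytotoxicity.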

Experiment [5] can be described thus: CEETOX_H295R_MTT_cell_viability: Viability Assessment in the CeeTox HT-H295R MTT Assay (AID 2283718; active = hit-call score of the fitted dose curve at least 0.9, where 1 is the maximum; inactive = score below 0.9). Put shortly:
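Human H295R adrenal cells, prestimulated 48 h with 10 uM forskolin, were exposed 48 h to chemicals in 0.1% DMSO. Viability was measured in the same wells by MTT (0.5 mg/ml, 4 h, 37 C), absorbance 570/650 nm, as percent of controls.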

A short description of experiment [6]: CEETOX_H295R_11DCORT_noMTC: CeeTox H295R High-throughput Steroidogenesis Assay for 11-Deoxycortisol (11DCORT), maximum tolerated concentration (MTC) filtered results only (AID 2283911; active = hit-call score of the fitted dose curve at least 0.9, where 1 is the maximum; inactive = score below 0.9). Conditions: actives raise or lower the signal. The method, boiled down: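 Forskolin-primed (10 uM, 48 h) H295R adrenal cells are dosed for 48 h at 0.1% DMSO; medium 11-deoxycortisol is quantified by LC-MS/MS against a 7-point standard curve, with activity fitted in both directions versus DMSO.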

Experiment [7] in a line: CEETOX_H295R_OHPREG_noMTC: CeeTox H295R High-throughput Steroidogenesis Assay for OH-Pregnenolone (OHPREG), maximum tolerated concentration (MTC) filtered results only (AID 2283912; active = hit-call score of the fitted dose curve at least 0.9, where 1 is the maximum; inactive = score below 0.9). The settings on record: actives raise or lower the signal. Put shortly:
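H295R; 10 uM forskolin 48 h pre-stim; test cpd in DMSO (0.1% final) 48 h; media MTBE-extracted, HPLC-MS/MS for OH-pregnenolone; bidirectional fit vs DMSO; no MTC (MTT) filtering.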

Experiment [8] can be described thus: CEETOX_H295R_OHPROG_noMTC: CeeTox H295R High-throughput Steroidogenesis Assay for OH-Progesterone (OHPROG), maximum tolerated concentration (MTC) filtered results only (AID 2283914; active = hit-call score of the fitted dose curve at least 0.9, where 1 is the maximum; inactive = score below 0.9). The settings on record: actives raise or lower the signal. The method, boiled down:
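Medium hormone measured by reverse-phase C18 HPLC with positive electrospray MS/MS after MTBE liquid-liquid extraction. Cells had 48 h forskolin (10 uM) prestimulation, then 48 h chemical dosing. Gain or loss of signal fitted relative to DMSO baseline.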

The nature of experiment [9]: CEETOX_H295R_ANDR_noMTC: CeeTox H295R High-throughput Steroidogenesis Assay for Androstenedione (ANDR), maximum tolerated concentration (MTC) filtered results only (AID 2283915; active = hit-call score of the fitted dose curve at least 0.9, where 1 is the maximum; inactive = score below 0.9). Conditions: actives raise or lower the signal. Put shortly: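 Androstenedione secreted into medium was measured by LC-MS/MS after MTBE extraction. Human adrenal H295R cells received 10 uM forskolin for 48 h before 48 h chemical exposure (0.1% DMSO). Gain or loss fitted against DMSO, including concentrations above the MTT-derived MTC.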

Experiment [10] can be described thus: CEETOX_H295R_CORTISOL_noMTC: CeeTox H295R High-throughput Steroidogenesis Assay for Cortisol, maximum tolerated concentration (MTC) filtered results only (AID 2283916; active = hit-call score of the fitted dose curve at least 0.9, where 1 is the maximum; inactive = score below 0.9). The settings on record: actives raise or lower the signal. Put shortly: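 H295R human adrenal cells prestimulated 48 h with 10 uM forskolin, then exposed 48 h to chemical in 0.1% DMSO; cortisol in medium quantified by HPLC-MS/MS; bidirectional fit vs DMSO baseline, concentrations not MTT-filtered for MTC.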

Experiment [11] can be described thus: CEETOX_H295R_CORTIC_noMTC: CeeTox H295R High-throughput Steroidogenesis Assay for Corticosterone (CORTIC), maximum tolerated concentration (MTC) filtered results only (AID 2283917; active = hit-call score of the fitted dose curve at least 0.9, where 1 is the maximum; inactive = score below 0.9). The settings on record: actives raise or lower the signal. Put shortly:
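Corticosterone secreted into the medium was measured by reverse-phase C18 HPLC with tandem MS after MTBE extraction. Cells (H295R) had 48 h forskolin (10 uM) stimulation before 48 h chemical exposure; gain or loss of signal was fitted relative to DMSO.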

Experiment [12] is described as follows: CEETOX_H295R_DOC_noMTC: CeeTox H295R High-throughput Steroidogenesis Assay for DOC, maximum tolerated concentration (MTC) filtered results only (AID 2283918; active = hit-call score of the fitted dose curve at least 0.9, where 1 is the maximum; inactive = score below 0.9). The settings on record: actives raise or lower the signal. The method, boiled down:
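H295R cells prestimulated 48 h with 10 uM forskolin, then exposed 48 h to chemical in 0.1% DMSO. 11-Deoxycorticosterone in medium measured by MTBE extraction and HPLC-MS/MS; bidirectional fit vs DMSO, no MTC filter.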

Experiment [13] is described as follows: CEETOX_H295R_ESTRADIOL_noMTC: CeeTox H295R High-throughput Steroidogenesis Assay for Estradiol, maximum tolerated concentration (MTC) filtered results only (AID 2283919; active = hit-call score of the fitted dose curve at least 0.9, where 1 is the maximum; inactive = score below 0.9). The settings on record: actives raise or lower the signal. The method, boiled down:
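Readout: dansyl-derivatized estradiol quantified by LC-MS/MS in medium from H295R cells dosed 48 h (0.1% DMSO) following 48 h forskolin (10 uM) prestimulation. Gain or loss of signal fitted against DMSO; no MTC filtering applied.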

Experiment [14] in a line: CEETOX_H295R_PROG_noMTC: CeeTox H295R High-throughput Steroidogenesis Assay for Progesterone (PROG), maximum tolerated concentration (MTC) filtered results only (AID 2283920; active = hit-call score of the fitted dose curve at least 0.9, where 1 is the maximum; inactive = score below 0.9). The settings on record: actives raise or lower the signal. The method, boiled down:
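Readout: medium progesterone by MTBE extraction, reverse-phase C18 HPLC, ESI-positive MS/MS. Human H295R cells, 10 uM forskolin pretreatment 48 h, chemical 48 h in 0.1% DMSO. Gain or loss fitted against DMSO baseline.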

The nature of experiment [15]: CEETOX_H295R_ESTRONE_noMTC: CeeTox H295R High-throughput Steroidogenesis Assay for Estrone, maximum tolerated concentration (MTC) filtered results only (AID 2283921; active = hit-call score of the fitted dose curve at least 0.9, where 1 is the maximum; inactive = score below 0.9). The settings on record: actives raise or lower the signal. Put shortly: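 Estrone in spent medium, quantified by tandem MS following dansyl chloride derivatization, after 48 h chemical exposure (0.1% DMSO) of forskolin-prestimulated (10 uM, 48 h) H295R cells; concentrations not MTC-filtered, bidirectional fit against DMSO.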

Experiment [16] is described as follows: CEETOX_H295R_TESTO_noMTC: CeeTox H295R High-throughput Steroidogenesis Assay for Testosterone (TESTO), maximum tolerated concentration (MTC) filtered results only (AID 2283924; active = hit-call score of the fitted dose curve at least 0.9, where 1 is the maximum; inactive = score below 0.9). Conditions: actives raise or lower the signal. The method, boiled down:
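Medium testosterone, measured by HPLC-MS/MS after liquid-liquid extraction, was fitted in both directions relative to DMSO without MTC filtering. Adrenal H295R cells received 48 h chemical exposure (0.1% DMSO final) after 48 h forskolin (10 uM) prestimulation; viability by MTT.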

Chain of Cellular tumor antigen p53 (Homo sapiens) (P04637 whole entry, looked up): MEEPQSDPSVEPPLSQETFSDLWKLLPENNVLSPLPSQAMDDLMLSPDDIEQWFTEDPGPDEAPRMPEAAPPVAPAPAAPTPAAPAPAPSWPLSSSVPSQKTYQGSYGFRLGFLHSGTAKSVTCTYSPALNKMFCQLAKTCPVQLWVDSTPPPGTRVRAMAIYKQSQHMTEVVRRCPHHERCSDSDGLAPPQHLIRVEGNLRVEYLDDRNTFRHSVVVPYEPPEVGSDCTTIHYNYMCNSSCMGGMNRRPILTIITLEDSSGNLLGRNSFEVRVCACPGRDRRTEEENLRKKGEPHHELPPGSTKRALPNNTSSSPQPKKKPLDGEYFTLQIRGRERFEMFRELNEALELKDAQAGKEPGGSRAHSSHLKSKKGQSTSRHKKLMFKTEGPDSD

As for `CO[C@@]1(NC(=O)CSC[C@@H](N)C(=O)O)C(=O)N2C(C(=O)O)=C(CSc3nnnn3C)CS[C@@H]21`, the result in experiment [1] and in experiment [2] was inactive.

Turning to `CCOC(=O)/C=C/C(=O)OCC`, the compound was classed as inactive in experiment [2] and in experiment [3].

Take `COc1ccc(C)cc1[N+](=O)[O-]`: the result in experiment [1] and in experiment [2] was inactive.

On to `NC(=O)Oc1ccc(Cc2ccccc2)cc1`, for which the compound was classed as inactive in experiment [4] and in experiment [3].

For the compound `C=CCc1cc(OC)c(O)c(C(=O)NCCO)c1`, the compound was classed as inactive in [4] and in experiment [3].

Consider `CCCCC(=O)N(Cc1ccc(-c2ccccc2-c2nn[nH]n2)cc1)[C@@H](C(=O)O)C(C)C`, for which, in experiment [1], the outcome was inactive.

In the case of `c1cnc2cc3c(cc2n1)[C@@H]1CNC[C@H]3C1`, the outcome in experiment [1] and in experiment [3] was inactive.

For the compound `Cc1ccc(CO)cc1`, the result in experiment [1] and in [2] was inactive.

As to `Cc1nc(-c2ccc(Cl)cc2)oc1COC(C)(C)C(=O)O`, the result in experiment [1], in experiment [2] and in experiment [3] was inactive.

Regarding `Nc1ccc(S(=O)(=O)NC(=O)c2ccccc2)cc1`, the outcome in experiment [1] and in experiment [3] was inactive.

Regarding `CN1CCC[C@@H]1Cc1c[nH]c2ccc(CCS(=O)(=O)c3ccccc3)cc12`, the result in experiment [1] was inactive.

Turning to `CCO/C([O-])=N/c1c[n+](N2CCOCC2)no1`, the result in experiment [1], in experiment [2] and in experiment [3] was inactive.

With `Cc1cc(N)no1`, the compound was called inactive in experiment [2] and in [3].

For `CC(C)CCOC(=O)C=Cc1ccccc1`, the outcome in experiment [1] and in experiment [2] was inactive.

Turning to `Cc1ccc(C)cc1`, the outcome in experiment [2] was inactive.

For the compound `CNCCC(Oc1ccccc1OC)c1ccccc1` (stereo not drawn), the outcome in [2] and in experiment [3] was inactive.

Take `CC1=C(/C=C/C(C)=C/C=C/C(C)=C/C=C/C=C(C)/C=C/C=C(C)/C=C/C2=C(C)C(=O)CCC2(C)C)C(C)(C)CCC1=O`: the outcome in experiment [1], in experiment [2] and in experiment [3] was inactive.

Consider `FC(F)(F)c1ccccc1Cl`, for which the compound was called inactive in experiment [4] and in experiment [3].

For `Cc1ccccc1N=Nc1ccc(N=Nc2c(O)ccc3ccccc23)c(C)c1`, the call in [2] was inactive.

Regarding `CC(=O)Nc1ccc(S(=O)(=O)Nc2cc(C)on2)cc1`, the result in experiment [1] and in experiment [2] was inactive.

On to `CCCCCC[C@@H](O)C/C=C\CCCCCCCC(=O)OC`, for which the outcome in [1] and in experiment [2] was inactive.

Turning to `O=C(O)CNC(=O)c1ccc(CO)o1`, the result in experiment [1] and in [3] was inactive.

Take `Cn1nnnc1SCC1=C(C(=O)O)N2C(=O)[C@@H](NC(=O)[C@H](OC=O)c3ccccc3)[C@H]2SC1`: in experiment [2], the call was inactive.

Take `CCCCc1cc2ccccc2c(OCCN(C)C)n1`: the call in [2] and in experiment [3] was inactive.

On to `Nc1nc(CC(=O)O)cs1`, for which the call in experiment [4] and in experiment [3] was inactive.

Take `CN(C)CCC=C1c2ccccc2C(C)(C)c2ccccc21`: the outcome in experiment [1] was inactive.

With `C=CC(C)(O)CCCC(C)CCCC(C)CCCC(C)C` (stereo not drawn), the compound was called inactive in experiment [2].

On to `CCOC(=O)Nc1ccc2c(c1)N(C(=O)CCN1CCOCC1)c1ccccc1S2`, for which the compound was called inactive in experiment [2].

Consider `CN[C@H]1CCc2cc(OC)c(OC)c(OC)c2-c2ccc(OC)c(=O)cc21`, for which the outcome in experiment [1] and in experiment [3] was inactive.

As to `COc1ccc(-c2cc(=S)ss2)cc1`, the call in experiment [4] and in experiment [3] was inactive.

For the compound `Nc1ccccc1S(=O)(=O)O`, the compound was classed as inactive in [2].

With `CS(=O)(=O)OCCOS(C)(=O)=O`, the call in experiment [5], in [6], in experiment [7], in experiment [8], in [9] and in experiment [10] was inactive. Moreover, the call in experiment [11], in experiment [12], in experiment [13], in [14], in [15] and in experiment [16] was inactive.
